Assay results published in ChEMBL document CHEMBL1961873, “Compounds: GSK PKIS; Assays: Nanosyn kinase panel” (2012).

Each compound was assayed against Mitogen-activated protein kinase kinase kinase kinase 4 (Homo sapiens) (UniProt O95819). Conditions: at 1 µM.
Chain of Mitogen-activated protein kinase kinase kinase kinase 4 (Homo sapiens) (O95819 2-1239 limits assumed): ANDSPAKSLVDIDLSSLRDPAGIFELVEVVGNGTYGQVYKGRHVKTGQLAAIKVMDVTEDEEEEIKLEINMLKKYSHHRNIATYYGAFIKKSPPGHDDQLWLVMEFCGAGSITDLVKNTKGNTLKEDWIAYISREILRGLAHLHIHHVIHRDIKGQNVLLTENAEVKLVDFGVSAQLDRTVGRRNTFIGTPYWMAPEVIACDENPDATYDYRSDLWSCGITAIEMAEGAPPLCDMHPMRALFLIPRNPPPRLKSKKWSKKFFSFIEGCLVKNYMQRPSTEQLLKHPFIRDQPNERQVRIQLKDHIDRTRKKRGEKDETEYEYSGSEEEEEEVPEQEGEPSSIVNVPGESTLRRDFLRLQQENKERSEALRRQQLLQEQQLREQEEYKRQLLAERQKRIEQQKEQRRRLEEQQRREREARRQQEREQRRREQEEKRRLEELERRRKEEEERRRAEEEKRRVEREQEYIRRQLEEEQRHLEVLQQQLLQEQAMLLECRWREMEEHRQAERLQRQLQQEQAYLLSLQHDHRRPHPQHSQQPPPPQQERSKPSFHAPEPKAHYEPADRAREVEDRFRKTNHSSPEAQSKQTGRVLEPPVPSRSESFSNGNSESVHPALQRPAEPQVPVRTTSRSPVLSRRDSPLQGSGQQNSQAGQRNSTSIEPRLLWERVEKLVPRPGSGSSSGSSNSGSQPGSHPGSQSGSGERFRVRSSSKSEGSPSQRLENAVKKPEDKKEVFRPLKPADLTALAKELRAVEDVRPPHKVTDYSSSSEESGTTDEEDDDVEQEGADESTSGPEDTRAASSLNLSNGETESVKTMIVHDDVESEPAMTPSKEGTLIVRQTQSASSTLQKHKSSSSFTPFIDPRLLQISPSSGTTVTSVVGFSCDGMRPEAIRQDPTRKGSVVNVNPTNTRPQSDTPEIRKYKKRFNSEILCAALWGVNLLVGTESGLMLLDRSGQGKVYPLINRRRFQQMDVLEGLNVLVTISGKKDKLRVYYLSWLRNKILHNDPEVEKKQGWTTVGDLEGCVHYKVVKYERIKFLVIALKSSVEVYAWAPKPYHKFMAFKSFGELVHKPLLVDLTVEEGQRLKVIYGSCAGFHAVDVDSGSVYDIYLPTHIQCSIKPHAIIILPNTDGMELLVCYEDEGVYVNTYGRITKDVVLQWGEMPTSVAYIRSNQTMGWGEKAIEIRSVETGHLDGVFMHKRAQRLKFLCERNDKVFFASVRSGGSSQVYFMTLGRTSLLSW

First: CN1CCC(n2cnc(-c3ccc(F)cc3)c2-c2ccnc(N)n2)CC1
Second: Cc1ccc2c(-c3ccnc(Nc4ccccc4)n3)c(-c3ccc(F)cc3)nn2n1
The inhibition of the first is lower: 12% for the first, 62.1% for the second.

Compared with NC(=O)c1sc(-n2cnc3ccc(C(F)(F)F)cc32)cc1OCc1ccccc1Br, CCOc1ccc2c(-c3ccnc(Nc4cccc(C(F)(F)F)c4)n3)cnn2n1 is lower in inhibition: 10.4% for the first, 4.83% for the second.

Compared with CN(C)CCOc1ccc(-c2nc(-c3ccncc3)c(-c3ccc4c(c3)CC/C4=N\O)[nH]2)cc1, Fc1ccc(-c2nn3ccccc3c2-c2ccncc2)cc1 is lower in inhibition: 47.2% for the first, 38.3% for the second.

Compared with CCCN(CCS(C)(=O)=O)Cc1ccc(-c2ccc3ncnc(Nc4ccc(OCc5cccc(F)c5)c(Cl)c4)c3c2)o1, O=S(=O)(CCNCc1ccc(-c2ccc3ncnc(Nc4ccc(OCc5cccc(F)c5)c(Cl)c4)c3c2)o1)c1ccccc1 is lower in inhibition: 11.1% for the first, 10.8% for the second.

Going from CCc1nn2ncccc2c1-c1ccnc(NC2CC2)n1 to c1cc(-c2cnn3nc(N4CCOCC4)ccc23)nc(NC2CC2)n1, the inhibition rises from 5.59% to 20.9%.

First: CCNC(=O)O[C@H]1CN[C@H](C#Cc2cc3ncnc(Nc4ccc(OCc5cccc(F)c5)c(Cl)c4)c3s2)C1
Second: CNC(=O)c1cccc(C#Cc2cncnc2Nc2ccc(OCc3cccc(F)c3)c(Cl)c2)c1
The inhibition of the first is higher: 5.98% for the first, 5.4% for the second.

First: CCN1CCC(CC(=O)Nc2n[nH]c3nnc(-c4cccc(F)c4F)cc23)CC1
Second: COc1cc(N2CCN(C(C)C)CC2)ccc1Nc1nc(Nc2ccc(F)cc2C(N)=O)c2cc[nH]c2n1
The inhibition of the first is lower: 3.87% for the first, 68.1% for the second.

Compared with CS(=O)(=O)CCNCc1coc(-c2ccc3ncnc(Nc4ccc(OCc5ccccc5)cc4)c3c2)c1, CS(=O)(=O)CCNCc1ccc(-c2ccc3ncnc(Nc4ccc(OCc5ccccc5)c(C(F)(F)F)c4)c3c2)o1 is lower in inhibition: 7.26% for the first, 4.73% for the second.

First: COc1ccc(-c2cc3c(N)ncnc3o2)cc1
Second: c1ccc(COc2ccc(Nc3ncnc4ccc(-c5ccco5)cc34)cc2)cc1
The inhibition of the first is higher: 9.41% for the first, 6.14% for the second.

Compared with N#Cc1c(NC(=O)CN2CCOCC2)sc2c1CCCC2, N#Cc1c(NC(=O)c2ccc(F)cc2)sc2c1CCCC2 is lower in inhibition: 8.62% for the first, 5.3% for the second.

Going from Clc1ccc(-c2nn3ncccc3c2-c2ccnc(Nc3ccccc3)n2)cc1 to Cc1ccc(O)cc1Nc1ccnc2cc(-c3ccccn3)ccc12, the inhibition rises from 39.9% to 75.5%.

Going from COc1cc(/C=N/Nc2ncnc3[nH]ncc23)ccc1O to COc1cc(Nc2nccc(Nc3ccc4c(C)n[nH]c4c3)n2)cc(OC)c1OC, the inhibition falls from 38.5% to 12.4%.

Going from CC(C)(CO)CNC(=O)c1ccc2c(c1)/C(=N/Nc1ccc(S(N)(=O)=O)cc1)C(=O)N2 to NS(=O)(=O)c1ccc(N/N=C2\C(=O)Nc3ccc4ncccc4c32)cc1, the inhibition rises from 18.8% to 82.4%.

Going from c1ccc(-c2nc3n(c2-c2ccc4c(c2)OCO4)CCC3)nc1 to Nc1ncc(-c2cccc(S(N)(=O)=O)c2)c2scc(-c3ccc(F)c(Cl)c3)c12, the inhibition rises from 6.59% to 92.6%.

Compared with COc1cc2c(cc1Nc1nc(Nc3ccsc3C(N)=O)c3cc[nH]c3n1)N(C(=O)CN(C)C)CCC2(C)C, CCN(CC)S(=O)(=O)c1ccc(OC)c(Nc2ncc(-c3ccccc3)o2)c1 is lower in inhibition: 14.8% for the first, 7.43% for the second.

First: CNC(=O)c1cc(-c2ccc(F)cc2)cc(-c2ccc(S(=O)(=O)N3CCCC3)cc2)c1N
Second: COC(=O)Nc1nc2ccc(Oc3ccc(NC(=O)Nc4cccc(Cl)c4)cc3)cc2[nH]1
The inhibition of the first is higher: 7.55% for the first, 3.87% for the second.

Compared with CCn1cc(-c2ccnc3[nH]ccc23)c(-c2cccc(NC(=O)Nc3ccc(OCc4ccccc4)cc3)c2)n1, CCn1c(-c2nonc2N)nc2c(C#CC(C)(C)O)nc(OC[C@H](N)c3ccccc3)cc21 is higher in inhibition: 27.8% for the first, 35.1% for the second.

The compounds below were run against Dual specificity mitogen-activated protein kinase kinase 1 (Homo sapiens) (UniProt Q02750). Conditions: at 0.1 µM.
Chain of Dual specificity mitogen-activated protein kinase kinase 1 (Homo sapiens) (Q02750 whole entry): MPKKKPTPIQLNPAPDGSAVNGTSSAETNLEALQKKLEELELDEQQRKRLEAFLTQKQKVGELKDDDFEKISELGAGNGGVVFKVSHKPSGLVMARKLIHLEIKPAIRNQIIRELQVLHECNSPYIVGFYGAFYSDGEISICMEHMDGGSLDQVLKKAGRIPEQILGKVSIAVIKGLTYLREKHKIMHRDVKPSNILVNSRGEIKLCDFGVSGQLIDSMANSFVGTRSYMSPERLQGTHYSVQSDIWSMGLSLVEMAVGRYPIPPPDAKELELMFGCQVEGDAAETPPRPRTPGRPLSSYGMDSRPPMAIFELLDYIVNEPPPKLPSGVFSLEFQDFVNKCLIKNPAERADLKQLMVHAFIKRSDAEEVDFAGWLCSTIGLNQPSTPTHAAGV

Going from CN1CCC(n2cnc(-c3ccc(F)cc3)c2-c2ccnc(N)n2)CC1 to Cc1ccc2c(-c3ccnc(Nc4ccccc4)n3)c(-c3ccc(F)cc3)nn2n1, the inhibition rises from 3.26% to 4.55%.

Compared with NC(=O)c1sc(-n2cnc3ccc(C(F)(F)F)cc32)cc1OCc1ccccc1Br, CCOc1ccc2c(-c3ccnc(Nc4cccc(C(F)(F)F)c4)n3)cnn2n1 is lower in inhibition: 4.95% for the first, 2.29% for the second.

Going from CN(C)CCOc1ccc(-c2nc(-c3ccncc3)c(-c3ccc4c(c3)CC/C4=N\O)[nH]2)cc1 to Fc1ccc(-c2nn3ccccc3c2-c2ccncc2)cc1, the inhibition falls from 4.37% to 1.23%.

First: CCCN(CCS(C)(=O)=O)Cc1ccc(-c2ccc3ncnc(Nc4ccc(OCc5cccc(F)c5)c(Cl)c4)c3c2)o1
Second: O=S(=O)(CCNCc1ccc(-c2ccc3ncnc(Nc4ccc(OCc5cccc(F)c5)c(Cl)c4)c3c2)o1)c1ccccc1
The inhibition of the first is lower: 1.53% for the first, 6.48% for the second.

Compared with CCc1nn2ncccc2c1-c1ccnc(NC2CC2)n1, c1cc(-c2cnn3nc(N4CCOCC4)ccc23)nc(NC2CC2)n1 is higher in inhibition: 2.65% for the first, 4.84% for the second.

Going from CCNC(=O)O[C@H]1CN[C@H](C#Cc2cc3ncnc(Nc4ccc(OCc5cccc(F)c5)c(Cl)c4)c3s2)C1 to CNC(=O)c1cccc(C#Cc2cncnc2Nc2ccc(OCc3cccc(F)c3)c(Cl)c2)c1, the inhibition falls from 2.35% to 0.1%.

Compared with CCN1CCC(CC(=O)Nc2n[nH]c3nnc(-c4cccc(F)c4F)cc23)CC1, COc1cc(N2CCN(C(C)C)CC2)ccc1Nc1nc(Nc2ccc(F)cc2C(N)=O)c2cc[nH]c2n1 is lower in inhibition: 2.23% for the first, 2.21% for the second.

Compared with CS(=O)(=O)CCNCc1coc(-c2ccc3ncnc(Nc4ccc(OCc5ccccc5)cc4)c3c2)c1, CS(=O)(=O)CCNCc1ccc(-c2ccc3ncnc(Nc4ccc(OCc5ccccc5)c(C(F)(F)F)c4)c3c2)o1 is higher in inhibition: 2.33% for the first, 3.83% for the second.

Compared with COc1ccc(-c2cc3c(N)ncnc3o2)cc1, c1ccc(COc2ccc(Nc3ncnc4ccc(-c5ccco5)cc34)cc2)cc1 is higher in inhibition: -0.07% for the first, 1.63% for the second.

Going from N#Cc1c(NC(=O)CN2CCOCC2)sc2c1CCCC2 to N#Cc1c(NC(=O)c2ccc(F)cc2)sc2c1CCCC2, the inhibition falls from 6.12% to 1.23%.

Going from Clc1ccc(-c2nn3ncccc3c2-c2ccnc(Nc3ccccc3)n2)cc1 to Cc1ccc(O)cc1Nc1ccnc2cc(-c3ccccn3)ccc12, the inhibition rises from 1.32% to 6.05%.

Compared with COc1cc(/C=N/Nc2ncnc3[nH]ncc23)ccc1O, COc1cc(Nc2nccc(Nc3ccc4c(C)n[nH]c4c3)n2)cc(OC)c1OC is lower in inhibition: 3.54% for the first, 2.25% for the second.

First: CC(C)(CO)CNC(=O)c1ccc2c(c1)/C(=N/Nc1ccc(S(N)(=O)=O)cc1)C(=O)N2
Second: NS(=O)(=O)c1ccc(N/N=C2\C(=O)Nc3ccc4ncccc4c32)cc1
The inhibition of the first is lower: 6.31% for the first, 14.3% for the second.

Compared with c1ccc(-c2nc3n(c2-c2ccc4c(c2)OCO4)CCC3)nc1, Nc1ncc(-c2cccc(S(N)(=O)=O)c2)c2scc(-c3ccc(F)c(Cl)c3)c12 is higher in inhibition: 1.98% for the first, 3.89% for the second.

Going from COc1cc2c(cc1Nc1nc(Nc3ccsc3C(N)=O)c3cc[nH]c3n1)N(C(=O)CN(C)C)CCC2(C)C to CCN(CC)S(=O)(=O)c1ccc(OC)c(Nc2ncc(-c3ccccc3)o2)c1, the inhibition falls from 6.86% to -0.08%.

Going from CNC(=O)c1cc(-c2ccc(F)cc2)cc(-c2ccc(S(=O)(=O)N3CCCC3)cc2)c1N to COC(=O)Nc1nc2ccc(Oc3ccc(NC(=O)Nc4cccc(Cl)c4)cc3)cc2[nH]1, the inhibition falls from 2.79% to 1.15%.

Going from CCn1cc(-c2ccnc3[nH]ccc23)c(-c2cccc(NC(=O)Nc3ccc(OCc4ccccc4)cc3)c2)n1 to CCn1c(-c2nonc2N)nc2c(C#CC(C)(C)O)nc(OC[C@H](N)c3ccccc3)cc21, the inhibition rises from 0.08% to 2.26%.
